Compound activity deposited in PubChem by The Scripps Research Institute Molecular Screening Center.
CHO-K1 Ca ag: counter-screen for M1 agonists: effect in parental CHO-K1 cells | Fluo-8 calcium fluorescence; scaled to maximal ATP response, vehicle zero | activation, % at 3 µM | actives 0.48% (n = 360,000) | AID 602248, 2012; in the data active means activation above about 15%;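 further: untransfected CHO-K1 host cells lacking M1 receptor as counterscreen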
M1 antag: human M1 muscarinic receptor antagonists, primary screen, CHO-K1 cells, Fluo-8 calcium fluorescence, 1536-well; Muscarinic acetylcholine receptor M1 (Homo sapiens), P11229; CHO-K1 hM1, ACh EC80 antagonist; inhibition, % at 3 µM; actives 1.3% (n = 360,000); AID 588852, 2011;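 active means percent inhibition above its own plate's cutoff, namely the mean of that plate's compound wells plus 3 SD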;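 further: peak over basal fluorescence ratio during 140 s after agonist addition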
Target sequence (P11229 whole entry, looked up): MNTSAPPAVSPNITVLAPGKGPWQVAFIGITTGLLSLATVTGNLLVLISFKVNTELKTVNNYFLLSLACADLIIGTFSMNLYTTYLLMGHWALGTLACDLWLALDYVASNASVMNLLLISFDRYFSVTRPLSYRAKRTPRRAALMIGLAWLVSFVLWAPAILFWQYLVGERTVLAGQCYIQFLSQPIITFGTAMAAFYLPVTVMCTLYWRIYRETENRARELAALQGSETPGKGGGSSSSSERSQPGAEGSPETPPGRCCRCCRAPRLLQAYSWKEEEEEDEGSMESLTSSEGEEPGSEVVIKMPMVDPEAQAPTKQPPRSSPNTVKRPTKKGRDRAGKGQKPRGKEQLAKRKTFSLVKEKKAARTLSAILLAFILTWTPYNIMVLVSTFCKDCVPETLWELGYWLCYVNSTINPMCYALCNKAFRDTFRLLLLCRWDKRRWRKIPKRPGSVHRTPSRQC
M1 ag: human M1 muscarinic receptor agonists, primary screen, Fluo-8 calcium fluorescence, CHO-K1 cells, HTS. CHO-K1 hM1, agonist mode; 0% DMSO, 100% acetylcholine EC100. AID 588814, 2011. activation, % at 3 µM. actives 0.33% (n = 360,000);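 active means activation above the run's mean compound activation plus 3 SD, cut at about 16% in these data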;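 further: peak over basal fluorescence ratio within a 140 s kinetic read after compound addition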
CHO-K1 Ca antag: nonselective inhibitor or artifact in parental CHO-K1 cells | ATP-induced calcium, Fluo-8 fluorescence | inhibition, % at 3 µM | actives 0.6% (n = 360,000) | AID 602250;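 active means inhibition above a per-plate cutoff, the plate's mean sample inhibition plus 3 SD, cut at about 24% in these data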
M1 PAM: human M1 muscarinic receptor positive allosteric modulators, primary screen, CHO-K1 cells, Fluo-8 calcium fluorescence, 1536-well; Muscarinic acetylcholine receptor M1 (Homo sapiens), P11229; actives 0.088% (n = 360,000); AID 588819, 2011; activation, % at 3 µM; CHO-K1 hM1, ACh EC20; 0% = ACh EC20, 100% = maximal ACh; in the data active means activation above about 19%, passing the limit was not always enough
M1 PAM parental: nonselective calcium activators in parental CHO-K1 cells, primary screen, counter-screen for M1 PAM project, cell-based, Fluo-8 calcium fluorescence, full deck, 1536-well | AID 602247, 2012 | ATP EC20; 0% at ATP EC20, 100% at ATP max | actives 0.02% (n = 360,000) | activation, % at 3 µM;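 active means activation above the run cutoff, the mean activation of all test compounds plus 3 SD, cut at about 40% in these data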;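 further: peak over basal fluorescence ratio in a 140 s read after ATP addition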
Of the large screens only hits and unclear results are named; the others gave an inactive call. Sampled rows, rich in hits. Any-hit rate of the full collection: about 2.3%.

Cc1ccc(C(=O)NCCS(=O)(=O)N2CCN(c3ccccc3F)CC2)cc1[N+](=O)[O-]	none
O=S(=O)(Nc1cc2nc3ccccc3nc2n1Cc1ccccc1)c1ccc(Cl)cc1	none
CCOC(=O)C1=C[C@@H](c2ccccc2)N(S(=O)(=O)c2ccc(C)cc2)[C@H]1c1ccc(OC)cc1	none
CC(C)CCNC(=O)CN(C(=O)CCC(=O)Nc1nccs1)C1CCCCC1	none
O=C(COC(=O)CC1CCCC1)Nc1ccc(Cl)cc1	none
O=C(CN1CCCCC1)Nc1ccccc1-c1ccccc1	M1 antag 100.9
CCN(CC(=O)Nc1c(F)cccc1F)C(=O)C1CC(=O)N(CCc2ccccc2)C1 (configuration not stated)	none
CCN(CC)S(=O)(=O)c1cccc(NC(=O)COC(=O)c2[nH]c(C)c(C(C)=O)c2C)c1	M1 antag 31
CC(C)CNC(=O)C1(C)CCCN1Cc1ccccc1OC(F)F (configuration not stated)	none
O=C(Nc1ccc(OC(F)F)cc1)c1cc(S(=O)(=O)N2CCOCC2)ccc1F	none
O=C(NCCN1C(=O)S/C(=C\c2ccc(OC(F)F)cc2)C1=O)[C@@H]1CCCN1C(=O)c1cccs1	CHO-K1 Ca ag 20.5
CC1(C)CC(=O)C(C=Nc2ccccc2C(=O)O)=C(O)C1	none
CN1CCN(C(=O)/C(=C/c2ccccc2)c2ccccc2)CC1	M1 antag 98
CCCC(=O)OCC(=O)c1[nH]c(C)c(C(C)=O)c1C	none
O=C(Nc1cccnc1)c1cc2cc(Br)ccc2o1	M1 antag 60
COc1ccccc1C(=O)Nc1sc(C(=O)N2CCCC2)c(C)c1C#N	none
O=C(NCc1ccccn1)c1ccc(NS(=O)(=O)c2ccccc2)cc1	none
CCC(C)c1c(O)nc(SCC(=O)N2CCOCC2)[nH]c1=O (configuration not stated)	M1 PAM 25
CCc1nn(CC(=O)NCCCN(CC)Cc2ccccc2)c(=O)c2cc3sccc3n12	M1 antag 43.6
CCN(CC)CCOCCOC(=O)C(CC)(CC)c1ccccc1	M1 antag 38
Cc1ccc(-c2nc(CSCC(=O)NCCN3CCN(Cc4ccccc4)CC3)c(C)o2)cc1	M1 antag 26.0
COc1cccc(CNc2ccc(C)c(Cl)c2)c1	CHO-K1 Ca ag 17
COc1ccc(C(=O)Nc2ccc(Oc3ncnc4sc(-c5ccccc5)cc34)cc2)cc1OC	CHO-K1 Ca ag 16
CCc1ccc(NC(=O)Cn2nc(C)n3cccc3c2=O)cc1	none
CN1C(=O)/C(=C/c2ccccc2OCc2cccc(F)c2)N(C)C1=S	M1 antag 99.6
CCOC1=C2[C@@H](CN(S(=O)(=O)c3ccc(C)cc3)[C@H]2c2ccccc2Cl)[C@H]2C(=O)N(C(C)(C)C)C(=O)[C@H]2C1	CHO-K1 Ca antag 27
Cc1nc2nc(SCC(=O)NCCN3CCOCC3)nn2c(C)c1Cc1ccccc1	none
CCCCn1nnnc1C1(C)CCC(=O)N1Cc1ccc(C)cc1 (configuration not stated)	none (no result: M1 antag, M1 ag, M1 PAM)
COc1ccc(C(=O)C2CCCN(Cc3cnc(N4CCOCC4)s3)C2)cc1F (configuration not stated)	CHO-K1 Ca ag 28.9
CN(Cc1ccc(OC(F)F)cc1)C(=O)/C=C/c1ccc(S(=O)(=O)N2CCOCC2)cc1	none
O=C(COC(=O)c1ccc(Cl)c(S(=O)(=O)N2CCCCC2)c1)NCCc1ccccc1	CHO-K1 Ca antag 25.0
CCNC(=O)C1(C)CCN(C(=O)c2ccc3c(c2)OCO3)C1 (configuration not stated)	none
Cc1ccc(Cn2nnc(C(=O)Nc3cccc(C)c3C)c2N)cc1	M1 ag 39.3
CCOC(=O)C1CCCN(C(=O)CCCn2nnnc2CN2CCOCC2)C1 (configuration not stated)	M1 ag 49
CCOC(=O)C1CCN(C(=O)COC(=O)/C=C/c2cccc(OC)c2OC)CC1	M1 ag 19.4
Cc1ccc([N+](=O)[O-])cc1NC(=O)Nc1cccc(F)c1	CHO-K1 Ca antag 25.7
